# In the library only some 2.3% were active in any assay of this set; here they are far more common.
# Bim-Mcl-1 = human Bim-Mcl-1 interaction inhibition. Q07820. Bead-based flow cytometry, Bim peptide-Mcl-1 binding. inhibition, % at 10 µM. hit rate 0.1% among 190,000. AID 1009; in the data active = inhibition above about 40%;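 also: 0% = no compound tracer wells and 100% = peptide blocker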
# BCLXL inh = inhibitors of human Bcl-xL. GST-Bcl-xL / FITC-Bim BH3 peptide fluorescence polarization. inhibition, % at 10.9 µM. hit rate 0.7% among 320,000;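 active = inhibition above the mean of all tested compounds plus 3 SD, cutoff set per campaign, cut at about 30% in these data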;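 also: 0% = DMSO wells and 100% = unlabeled Bim-BH3 peptide competitor; inhibitors lower millipolarization by displacing the labeled peptide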
# Target sequence (Q07817 whole entry, looked up): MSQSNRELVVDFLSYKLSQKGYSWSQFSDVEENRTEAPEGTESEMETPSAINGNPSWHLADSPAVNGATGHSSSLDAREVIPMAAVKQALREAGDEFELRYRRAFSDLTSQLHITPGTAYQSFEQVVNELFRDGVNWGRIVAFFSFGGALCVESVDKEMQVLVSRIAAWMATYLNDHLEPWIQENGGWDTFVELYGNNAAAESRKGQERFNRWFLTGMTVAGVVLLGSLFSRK
# Mcl1 Bid PPI = disrupts binding of human Mcl-1 to Bid peptide; Q07820; TR-FRET Mcl-1/Bid-Dy647 peptide binding, 1536-well; inhibition, % at 21.7 µM; hit rate 0.97% among 220,000; AID 1021;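 active = compounds that cut the binding signal by more than half at the single screening dose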;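 also: His-tagged Mcl-1 with europium anti-His antibody binding Bid BH3 peptide; 0% = Mcl-1 plus peptide wells and 100% = peptide-only wells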
# Mcl1-Noxa inh = disrupts binding of human Mcl-1 to Noxa peptide; inhibition, % at 21.7 µM; Q07820; AID 1022; TR-FRET Mcl-1/Noxa peptide binding, 2 h; hit rate 1.5% among 220,000;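 active = compounds that cut the protein-peptide binding signal by more than 50% relative to plate controls in a single-dose test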;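 also: His-tagged Mcl-1 with rhodamine Noxa BH3 peptide and terbium anti-His antibody; 0% = Mcl-1 plus Noxa peptide wells and 100% = peptide-only wells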
# GLD-1 RNA inh = GLD-1-TGE RNA interaction inhibition (C. elegans); Q17339; purified GLD-1 + fluorescein TGE RNA, fluorescence polarization; inhibition, % at 5.96 µM; hit rate 0.44% among 320,000;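 active = percent inhibition above a per-plate cutoff, the plate mean of test compounds plus 3 SD, cut at about 30% in these data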;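 also: 0% = DMSO wells with GLD-1 and probe and 100% = wells lacking GLD-1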
# MCL1-BIM inh = disrupts human MCL1 binding to BIM-BH3 peptide; AID 2057; hit rate 0.68% among 320,000; inhibition, % at 10.9 µM; Q07820; GST-MCL1 / FITC-Bim-BH3 fluorescence polarization;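 active = inhibition above the mean inhibition of all tested compounds plus 3 SD, set per campaign, cut at about 40% in these data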;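 also: 0% = DMSO wells and 100% = unlabeled Bim-BH3 peptide control; higher means more loss of mP so more displacement of Bim peptide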
# The depositor's hits bear a star; . = no result shown.
SMILES,Bim-Mcl-1,BCLXL inh,Mcl1 Bid PPI,Mcl1-Noxa inh,GLD-1 RNA inh,MCL1-BIM inh
OCC[C@@H]1C[C@@H](O)[C@H](O)[C@]2(Cc3ccccc3CCO2)O1,.,-0.2,.,.,6.0,-0.8
O=C(Nc1c2ccccc2nc2ccccc12)C(Cl)(Cl)Cl,3.0,36.5*,52.8*,42.5,18.9,34.6
Cc1ccc(-c2nc3ccccc3c(=O)o2)cc1,.,-1.2,.,.,-4.9,-8.3
COc1cccc(C(=O)NC2C(=O)N3C(C(=O)O)=C(COC(C)=O)CSC23)c1 (centres undefined),.,8.6,.,.,5.9,21.0
CCOc1ccc(N)c(SSc2cc(OCC)ccc2N)c1,.,0.8,.,.,-0.2,15.1
Cc1ccc(S(=O)(=O)N/N=C/c2cnn(C)c2C)cc1,-8.0,-1.2,70.1*,4.0,-4.2,0.5
CC(C)n1nnnc1SCC(=O)N1CCN(C(=O)c2ccco2)CC1,93.0*,6.5,4.1,3.3,6.6,-3.6
O=C1c2ccccc2C(=O)N1/N=C/c1ccc(O)c(O)c1O,.,.,-92.9,100.0*,.,.
Cc1cc(C)c2cc(C(=O)N3CCN(c4ncccc4C(F)(F)F)CC3)[nH]c2c1,.,3.1,.,.,6.3,-0.5
N/C(=N\OC(=O)CC1CCCCC1)c1ccncc1,11.0,-5.5,1.9,0.9,1.5,-7.8
COc1ccc2nc(NC(=O)c3cccc(-c4cc5ccccc5oc4=O)c3)sc2c1,-2.0,-8.9,87.5*,53.9*,5.6,-14.5
CCN1CCN(Cc2ccc(NC(=O)c3ccc(C)c(NC(=O)c4ccc5n[nH]nc5c4)c3)cc2C(F)(F)F)CC1,.,5.0,-46.4,10.1,-6.0,-2.7
COc1ccc2nc(SCC(=O)Nc3ccc(S(=O)(=O)N4CCCC4)cc3)c(C#N)cc2c1,0.0,-14.4,-29.7,-240.1,-44.8,-16.5
O=C(/C=C/c1ccc(Cl)cc1)NC(=S)Nc1ccc(NC(=O)c2ccco2)cc1,-5.0,7.6,55.9*,45.5,-1.8,10.1
O=C(CCCN1C(=O)/C(=C\c2cccs2)SC1=S)Nc1cccc(C(=O)O)c1,0.0,0.5,-18.9,14.6,21.5,12.8
CC(C)C(=O)NNS(=O)(=O)c1ccccc1,0.0,6.3,-16.5,3.5,0.1,9.4
N#Cc1ccccc1OCC(=O)NNC(=O)CNC(=O)c1ccc(Br)o1,.,.,.,.,7.4,.
CCOC(=O)c1c(C)c(C(=O)Nc2ccc(N(C)C)cc2)c(C)n1CC,3.0,-5.0,-11.8,56.1*,7.0,-2.2
CC(=O)c1cccc(NC(=O)C(Sc2ncnc3ccccc23)c2ccccc2)c1 (centres undefined),-4.0,2.3,56.2*,-46.0,-2.8,-5.2
Cc1ccnc2nc(C(=O)OCC(=O)Nc3ccccc3C(C)(C)C)nn12,-5.0,-5.0,-15.5,9.6,6.2,-3.2
COCc1cc(=O)n2[nH]c(-c3ccsc3-n3c(C)ccc3C)cc2n1,-3.0,7.1,-24.8,68.9*,-2.3,7.5
Cc1ccc(CNC(=O)CC(C)S(=O)(=O)c2ccc3c(c2)NC(=O)CO3)cc1 (centres undefined),.,0.1,.,.,-0.2,-4.6
CC(=O)c1cc(C#N)c(SCc2ccccn2)nc1C,.,8.5,-26.6,87.7*,3.7,-1.0
O=C(COC(=O)c1ccccc1NC(=O)c1ccco1)Nc1ncc(Cl)cc1Cl,-2.0,5.0,-5.6,27.1,7.8,-2.7
COc1ccc(OC)c(NC(=O)CCN2CC(C)CC(C)C2)c1 (centres undefined),.,-0.7,.,.,-1.3,-3.4
SMILES,Bim-Mcl-1,BCLXL inh,Mcl1 Bid PPI,Mcl1-Noxa inh,GLD-1 RNA inh,MCL1-BIM inh
O=C(NCc1ccccn1)C(=O)NCC(c1ccco1)N1CCN(c2ccc(F)cc2)CC1 (centres undefined),-1.0,31.6*,-58.5,6.8,3.9,20.0
Cc1cccn2c(=O)c3cc(C(N)=S)c(=N)n(CCCOC(C)C)c3nc12,0.0,33.8*,-7.4,42.1,-1.9,34.8
O=C(COC(=O)c1ccc2ccccc2c1)NCCCc1ccccc1,-2.0,3.0,81.0*,4.8,-1.3,3.8
Cc1ccccc1OCC(=O)Nc1ccccc1-c1ccccc1,.,0.8,.,.,6.7,-3.4
COc1ccc(S(=O)(=O)N2CCCC2CNC(=O)C(=O)NCc2ccco2)cc1 (centres undefined),.,7.4,.,.,0.9,7.0
CC1CCc2c(sc(Nc3nc4c(F)cccc4s3)c2C(N)=O)C1 (centres undefined),-3.0,-31.0,42.5,101.3*,-28.9,-61.2
COc1ccc(C(=O)NC(CO)c2nnc(SCc3ccc(Cl)c(Cl)c3)n2C)cc1 (centres undefined),41.0*,3.9,-3.3,-0.1,1.3,2.6
